# Records with an inconclusive call do not appear. Unmarked numbers belong to inactive results. Calls come from the whole dose curve; as a rule, active = well fitted cell-killing curve with a large enough effect in the repeat runs; inconclusive = weak or mixed curves, or effect the other way; inactive = flat fitted curve, though single readings scatter.
# Assay: qHTS RealTime-Glo MT Cell Viability Assay in HepG2 cells - 40 hour (AID 1224870); note: nearly all actives have a fitted effect of over 50% in size
# Settings: RealTime-Glo luminescence; series mostly up to 76.8 µM; activity change, negative = cytotoxic: at the top concentration
# Method in brief: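 Real-time viability: cells seeded at 600 per well together with NanoLuc and cell-permeant prosubstrate, compounds added after 5 h incubation. Luminescence tracked at 0, 8, 16, 24, 32 and 40 h of exposure.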
# % is set by controls: 0 for no effect and ±100 for the full control effect.
row,Structure (SMILES),"activity change, negative = cytotoxic"
1,O=C(Nc1ccc([N+](=O)[O-])cc1)Nc1ccc([N+](=O)[O-])cc1 (tested in a mixture with another compound),-3.15% [at 35.3 µM]
2,c1ccc(-c2nc3ccccc3[nH]2)cc1,23.6%
3,CC/C=C\C/C=C\C/C=C\CCCCCCCC(=O)OC,12.9%
4,C=CC(=O)OCCOC1C2CCC1C1CC=CC12 (centres undefined),5.7% [at 15.8 µM]
5,Cc1ccc(N=Nc2c(O)ccc3ccccc23)c(C)c1,-2.2% [at 35.3 µM]
6,C/C=C/C(=O)OCC(C)C,-4.74%
7,CCCCCCCCCCCC(=O)Cl,-2.64%
8,[Cl][Eu]([Cl])[Cl],3.6%
9,O=C1OCc2ccccc21,10.6%
10,O=C1OC(=O)c2cc(-c3ccc4c(c3)C(=O)OC4=O)ccc21,-2.47%
11,Cc1c(Cl)c(=O)oc2cc(O)ccc12,12.8%
12,CN1CCN(C)CC1,24.6%
13,CCOC(=O)[C@H](C)O,-8.28%
14,CC(=O)CC(N)=O,-5.09%
15,COCCC(=O)OC,0.733%
16,O=C(NCc1ncc(C(F)(F)F)cc1Cl)c1c(Cl)cccc1Cl,-15.4%
17,O=C1CCC/C=C\CCCCCCCCCC1,1.22%
18,Nc1ccc(Cl)c([N+](=O)[O-])c1,-8.79%
19,C=C(C)C1CCC(C)CC1O (centres undefined),-5.64%
